The structures appear in SMILES notation. In all, about 420,000 compounds went through this assay and about 64,000 (15%) were called active. Another 27% or so got no clear call; they are omitted. Calls come from the whole dose curve; as a rule, active = well fitted inhibition curve with a large enough effect; inconclusive = small, poorly fitted or top-dose-only effect; inactive = flat fitted curve, though single readings scatter. Only a sample is shown. Entries that show only a call come without a potency.
Potency is the fitted concentration of half-maximal effect.

A short description of the assay: qHTS for Inhibitors of human tyrosyl-DNA phosphodiesterase 1 (TDP1): qHTS in cells in absence of CPT. Note: nearly all actives have a fitted effect of over 55% in size. Particulars: DT40 Tdp1-/- hTDP1 cells, no CPT, ATP luminescence, 48 h; activity change, negative = growth inhibition: at 46.2 µM (top of the series). A digest of the protocol:
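Luminescent ATP content (CellTiter-Glo) served as the growth readout. Knockout chicken DT40 cells expressing human TDP1 were exposed to compounds without camptothecin for a minimum 48 hr at 37 °C.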
For the compound `Nc1ncnc2c1ncn2[C@@H]1O[C@H](CNS(=O)(=O)c2ccc(-c3ccno3)s2)[C@@H](O)[C@H]1O`, the Potency entry was “inactive”.
To `CCc1nc2ccc(C(=O)N3CCC(O)(Cc4ccccc4)CC3)cn2c1N(C)C(=O)Cc1ccccc1` belongs “inactive”; to `O=C(c1ccc2c(c1)OCCO2)C1CCN(S(=O)(=O)c2cccc(F)c2)CC1`, “inactive”; to `CCCCCNC(=O)C1C(=O)Nc2ccccc2C(=O)N1C(C)(C)C` (stereo not given), “inactive”.
As to `CC(=O)OCCOCn1cnn2c(=O)c(Br)c(C)nc12`, the Potency entry was “inactive”.
As for `CC1CCCCN1CCCNC(=O)Cn1ncc2c([nH]c3ccccc32)c1=O` (stereo not given), the Potency result was “inactive”.
To `CCc1cc(CNC(=O)CC2C(=O)NCCN2CC2CCCCC2)on1` (stereo not given) belongs “inactive”; to `CC1(C)O[C@@H]2CC3C4C[C@H](F)C5=CC(=O)C=CC5(C)C4C(O)CC3(C)[C@]2(C(=O)CO)O1` (stereo not given in full), “inactive”.
With `Cc1ccc(C(C)C)c(OCCSc2nc3ccccc3n2CC(=O)O)c1` the entry was “inactive”; with `COc1ccc(N=C2SC(C(=O)Nc3ccc(F)cc3)CC(=O)N2C)cc1` (stereo not given), “inactive”.
Turning to `CC(=O)N1CCCc2cc(S(=O)(=O)N3CCC(C(=O)NC4CCCCC4)CC3)ccc21`, the Potency result is “inactive”.
To `CC(=O)Nc1ccc(S(=O)(=O)N(CCc2ccccc2)CC(=O)N/N=C/c2ccc(C(=O)O)cc2)cc1` belongs “inactive”; to `CCOC(=O)c1cc2cc3ccccc3cc2oc1=O`, “inactive”.
With `O=c1c2ccccc2ncn1CCc1ccncc1`, the Potency result is “inactive”.
Consider `COCCN(CC(=O)Nc1ccccc1C)S(=O)(=O)c1ccc(S(=O)(=O)N2CCCC2)cc1`, for which the Potency result is “inactive”.
As to `Cn1c(SCC(=O)OC2CCCCC2)nnc1-c1ccc(S(=O)(=O)N2CCCC2)cc1`, the Potency result is “inactive”.
With `Cc1cccc(N2CCN(C(=O)c3cccc(S(=O)(=O)N4CCc5ccccc5C4)c3)CC2C)c1` (stereo not given) the figure was 7.31 µM (active).
Turning to `NC1=NOC(=O)C1C1CCCCC1` (stereo not given), the Potency is 18.4 µM (active).
Take `CNS(=O)(=O)c1ccc2c(c1)[nH]c(=S)n2C`: the Potency result is “inactive”.
With `Cn1c(N)cc(-c2ccc(F)cc2)c(C#N)c1=O`, the Potency entry is “inactive”.
On to `Cc1cc(C)c2c(=O)[nH]c(SCC(=O)Nc3ccc(Br)cc3)nc2n1`, for which the Potency result is “inactive”.
With `Cc1cc(N/C=C\C(=O)c2ccc(Cl)c(Cl)c2)no1`, the Potency result is “inactive”.
On to `Cc1ccc(S(=O)(=O)N2CCN(C(=O)Cc3sc(C)nc3-c3ccc(F)cc3)CC2)c(C)c1`, for which the Potency was 18.4 µM (active).
As to `CCOC(=O)CCP(=O)(O)C(O)(c1ccccc1)c1ccccc1`, the Potency result was “inactive”.
In the case of `Cn1cccc1/C=C1\SC(=S)N(NC(=O)c2ccc(Cl)cc2)C1=O`, the Potency result was “inactive”.
As to `CC1CN(S(=O)(=O)c2ccc(C(=O)NN3CCN(C)CC3)cc2)CC(C)O1` (stereo not given), the Potency entry was “inactive”.
Turning to `O=C(NCc1ccco1)C(=O)c1cn(CC(=O)N2CCCCCC2)c2ccccc12`, the Potency entry was “inactive”.
Take `Cc1cccc(N2CCN(C(=O)COCc3cc(-c4ccc5c(c4)OCO5)on3)CC2)c1C`: the Potency result is “inactive”.
To `O=C1c2ccccc2S(=O)(=O)N1CC(O)Cn1c2ccccc2c2ccccc21` (stereo not given) belongs “inactive”.
With `O=C1CCN(C(=S)NCCc2ccccc2)CC1` the entry was “inactive”; with `COc1cc2ccccc2cc1C(=O)Nc1cccc(-c2nc3ccccc3o2)c1`, 20.6 µM (active); with `Cc1ccccc1N1CC(C(=O)Nc2ccc(S(=O)(=O)N3CCCC3)cc2)CC1=O` (stereo not given), “inactive”.
To `Cc1ccc(-c2csc(SCC(=O)Nc3cc(C)on3)n2)cc1` belongs “inactive”; to `COCCCNC(=O)CN1CCN(Cc2ccccc2Cl)C1=O`, “inactive”.
Take `Cc1cc(C)c2[nH]c(=O)c(C(c3nnnn3Cc3ccc4c(c3)OCO4)N3CCCC3)cc2c1` (stereo not given): the Potency was 2.31 µM (active).
For the compound `COC(=O)c1ccc(Nc2ncnc3sccc23)cc1`, the Potency entry is “inactive”.
Turning to `Cc1ccc(Sc2cc(C(=O)c3ccccc3C(=O)O)ccc2[N+](=O)[O-])cc1`, the Potency result is “inactive”.
As for `COc1ccc(Nc2nc(=O)[nH]nc2C)cc1`, the Potency result was “inactive”.
In the case of `CCOc1ccc(CNC(=O)C2CCCN(S(=O)(=O)N(CC)c3ccc(OCC)cc3)C2)cc1` (stereo not given), the Potency is 20.6 µM (active).
With `O=C(NCc1nnc(SCC(=O)N2CCC(Cc3ccccc3)CC2)o1)c1ccco1`, the Potency entry is “inactive”.
In the case of `Cn1cc(CCC(=O)NC2CC2)c2ccccc21`, the Potency result is “inactive”.
Turning to `CCN1CCN(C(=O)CSc2ccc(C)cc2)CC1`, the Potency entry was “inactive”.
To `CC1CCCN(C(C(=O)Nc2ccc(C(C)C)cc2)c2ccc3c(c2)OCO3)C1` (stereo not given) belongs 18.4 µM (active).
In the case of `Cc1ccc(CNC(=O)COc2ccc(S(=O)(=O)NC(C)C)cc2)cc1`, the Potency entry was “inactive”.
As for `O=C(NCCCN1CCCCC1)C1CCCN(c2ncnc3c2nc2n3CCCCC2)C1` (stereo not given), the Potency result is “inactive”.
`CC(C)Oc1ccc(Oc2ccc(C(F)(F)F)cn2)cc1`: the Potency result is “inactive”.
`COc1ccc(N2CCN(CCNC(=O)Nc3cc(Cl)ccc3Cl)CC2)cc1`: the Potency entry is “inactive”.
On to `Cc1cccc(-c2noc(CCC(=O)NC3CCCC3)n2)c1`, for which the Potency entry was “inactive”.
As for `O=C1[C@H]2[C@@H](c3ccc(F)cc3)N3C(=O)N(c4ccc(C(F)(F)F)cc4)C(=O)[C@@]3(Cc3ccccc3)[C@H]2C(=O)N1C1CCCCC1`, the Potency is 11.6 µM (active).
To `O=C(Nc1ccccc1N1CCOCC1)c1ccncc1` belongs “inactive”; to `Cc1ccccc1OCC(=O)N(Cc1cccc(F)c1)C1CCS(=O)(=O)C1` (stereo not given), “inactive”; to `O=S(=O)(NCCSc1ccccn1)c1ccc(Cl)cc1`, “inactive”.
Regarding `Oc1ccc(N=Cc2sc3ccccc3c2Cl)cc1`, the Potency was 10.3 µM (active).
As for `O=C(Nc1ccnn1C1CCN(C/C=C/c2ccc(F)cc2)CC1)C1CCCC1`, the Potency entry was “inactive”.
For the compound `COc1ccc(-c2ccc3[nH]c4c(c3c2)CCN2C[C@H]3[C@H](C)ON(C)[C@H]3C[C@@H]42)cc1`, the Potency was 20.6 µM (active).
Regarding `CCN1CN(Cc2ccccc2)CNC1=S`, the Potency entry was “inactive”.
For the compound `CC(=O)c1c(C)n(-c2ccc(C)cc2)c2ccc(O)cc12`, the Potency result is “inactive”.
`CCN(CC)CCNC(=O)c1cc(S(C)(=O)=O)ccc1OC`: the Potency entry was “inactive”.
On to `OC(c1ccccc1)(c1ccccc1)C1CCN(CCCOc2ccccc2)CC1`, for which the Potency was 16.4 µM (active).
With `COC(=O)c1ccc(OC)c(Cn2c(=O)n(Cc3ccccc3)c(=O)c3c2c2cc(OC)ccc2n3C)c1` the entry was “inactive”; with `COc1ccccc1N1CCN(C(=O)CSc2ncnc3c2cnn3-c2ccc(C)c(C)c2)CC1`, 23.1 µM (active); with `COc1ccc(NC(=O)CC2SC(N3CCCCC3)=NC2=O)cc1OC` (stereo not given), “inactive”.
`Cc1ccccc1OCC(=O)Nc1c(C(=O)Nc2ccccc2F)oc2ccccc12`: the Potency result was “inactive”.
To `CC(Oc1ccccc1[N+](=O)[O-])C(=O)N/N=C/c1ccoc1` (stereo not given) belongs “inactive”.
To `O=c1cc(CCl)nc2scc(-c3ccccc3)n12` belongs 16.4 µM (active); to `O=C1CN(C(=O)COc2c(Cl)cccc2Cl)c2ccccc2N1`, “inactive”.
With `COc1ccc(C)cc1N(C)C(=O)c1c(C)oc2ncnc(N3CCOCC3)c12` the entry was “inactive”.
`CCOC(=O)C1CCN(C(=O)CSc2cc(=O)n(C)c3ccccc23)CC1`: the Potency result was “inactive”.
With `O=C(Nc1cccc(S(=O)(=O)Nc2ccc(Cl)cc2)c1)c1ccc2c(c1)OCCO2` the figure was 10.3 µM (active); with `CN(C)CCCNC(=S)N1CCC(c2nc3ccccc3[nH]2)CC1`, “inactive”.

(Values after PubChem BioAssay AID686978 (National Center for Advancing Translational Sciences (NCATS), 2013).)
